Measured values reported in PubChem BioAssay (EPA / NIEHS).
Inconclusive results are not listed. A structure can be active in one record and inactive in another. Active and inactive are the calls of the source. Rule for the calls, unless noted: active = hit-call score of the fitted dose curve at least 0.9, where 1 is the maximum; inactive = score below 0.9.

Experiments:
[1] = read-out: Interleukin-8 (IL8), CXCL8 (gene 3576); assay: BSK_3C_IL8: BioMAP Diversity Plus: 3C Assay for Interleukin-8 (IL8) Biomarker Activity (AID 2283020); conditions: primary human endothelial cells (HUVEC); actives raise or lower the signal
How it was run: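 Primary human umbilical vein endothelial cells (3C system) were exposed to test chemical for 24 h, then IL-8 was quantified by ELISA. Responses were fitted bidirectionally against DMSO vehicle as baseline.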

[2] = read-out: Monokine induced gamma interferon (MIG), CXCL9 (gene 4283); assay: BSK_3C_MIG: BioMAP Diversity Plus: 3C Assay for Monokine induced gamma interferon (MIG) Biomarker Activity (AID 2283021); conditions: primary human endothelial cells (HUVEC); actives raise or lower the signal;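 for AC50: MIG protein level measured by immunoassay in the treated endothelial cultures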
How it was run: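 Primary human umbilical vein endothelial cells in the 3C system were exposed to chemical for 24 h, after which MIG was quantified by ELISA. Activity was fitted bidirectionally against DMSO as negative control and baseline.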

[3] = molecular target: human Vitamin D Receptor (VDR), VDR (gene 7421) (UniProt P11473); assay: ATG_VDR_TRANS: Attagene TRANS-FACTORIAL HepG2 Assay for human Vitamin D Receptor (VDR) (AID 2283022; active = hit-call score of the fitted dose curve at least 0.9, where 1 is the maximum)
Chain of human Vitamin D Receptor (VDR), VDR (gene 7421) (P11473 whole entry, looked up, the tested form may be a part): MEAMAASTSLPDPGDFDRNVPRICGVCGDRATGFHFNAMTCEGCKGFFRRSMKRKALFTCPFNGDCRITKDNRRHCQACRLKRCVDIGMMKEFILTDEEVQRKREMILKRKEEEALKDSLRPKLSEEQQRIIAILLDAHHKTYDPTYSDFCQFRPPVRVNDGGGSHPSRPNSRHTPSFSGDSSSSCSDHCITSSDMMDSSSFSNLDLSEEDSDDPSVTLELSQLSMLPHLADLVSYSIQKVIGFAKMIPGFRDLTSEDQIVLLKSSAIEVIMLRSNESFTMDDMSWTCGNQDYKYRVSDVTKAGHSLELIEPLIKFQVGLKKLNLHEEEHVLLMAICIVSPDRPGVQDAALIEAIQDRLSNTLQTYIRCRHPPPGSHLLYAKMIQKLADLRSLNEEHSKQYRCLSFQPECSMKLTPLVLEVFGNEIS
How it was run: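 HepG2 cells were transiently transfected with GAL4-UAS reporter units and a chimeric VDR-Gal4 construct, then dosed for 24 hours. Reporter mRNA was quantified by RT-PCR, fluorescent labeling, HpaI digestion and capillary electrophoresis; gain of signal analysed vs DMSO.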

[4] = BSK_3C_SRB: Viability Assessment in the BioMAP Diversity Plus: 3C Assay (AID 2283023); conditions: primary human endothelial cells (HUVEC);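 note: fitted both ways against DMSO so a hit may be signal rise or drop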
How it was run: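 Human umbilical vein endothelial cells in the 3C system, treated 24 h. Total protein measured by 0.1% sulforhodamine B staining after 10% TCA fixation, read at 560 nm; bidirectional fit versus DMSO.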

[5] = read-out: Matrix Metallopeptidase 1 (MMP1), MMP1 (gene 4312); assay: BSK_BE3C_MMP1: BioMAP Diversity Plus: BE3C Assay for Matrix Metallopeptidase 1 (MMP1) Biomarker Activity (AID 2283024); conditions: primary human bronchial epithelial cells; actives raise or lower the signal
How it was run: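 Primary human bronchial epithelial cells were dosed with test chemicals, and MMP1 levels were measured by ELISA 24 h later. Data were fitted bidirectionally against DMSO as the negative control and activity baseline.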

[6] = BSK_3C_Vis: BioMAP Diversity Plus: 3C Assay for Morphology Visualization (AID 2283025); conditions: primary human endothelial cells (HUVEC);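 note: fitted both ways so gain or loss versus DMSO counts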
How it was run: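 Human umbilical vein endothelial cells in the 3C system were imaged by light microscopy 24 h after chemical dosing to record cell morphology. Activity was fitted bidirectionally against DMSO as negative control and baseline; the endpoint serves as a background control.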

[7] = read-out: Pselectin, SELP (gene 6403); assay: BSK_4H_Pselectin: BioMAP Diversity Plus: 4H Assay for Pselectin Biomarker Activity (AID 2283026); conditions: primary human endothelial cells (HUVEC); actives raise or lower the signal
How it was run: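 Primary human umbilical vein endothelial cells were exposed to test chemical for 24 h, then cell-surface P-selectin was quantified by ELISA. Activity was fitted bidirectionally against DMSO as negative control and baseline.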

[8] = BSK_4H_SRB: Viability Assessment in the BioMAP Diversity Plus: 4H Assay (AID 2283027); conditions: primary human endothelial cells (HUVEC);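 note: cells exposed to compound for 24 h before staining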;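 for AC50: curves fitted both ways versus DMSO so AC50 may be loss or gain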
How it was run: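 Absorbance at 560 nm of SRB-stained total protein served as the viability read-out in confluent primary human umbilical vein endothelium 24 h after chemical treatment. Curves were fitted bidirectionally against DMSO as negative control.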

[9] = BSK_BE3C_SRB: Viability Assessment in the BioMAP Diversity Plus: BE3C Assay (AID 2283028); conditions: primary human bronchial epithelial cells;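 for AC50: fitted both ways so AC50 may mark signal gain or loss versus DMSO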
How it was run: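 Human bronchial epithelial primary cells in confluent culture, 24 h after chemical dosing; total protein by 0.1% SRB staining after 10% TCA fixation, read at 560 nm. Bidirectional fitting versus DMSO baseline.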

[10] = read-out: Thrombomodulin, THBD (gene 7056); assay: BSK_3C_Thrombomodulin: BioMAP Diversity Plus: 3C Assay for Thrombomodulin Biomarker Activity (AID 2283029); conditions: primary human endothelial cells (HUVEC); actives raise or lower the signal
How it was run: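 Primary human umbilical vein endothelial cells (3C system) were exposed to chemical for 24 h, then thrombomodulin levels were measured by ELISA. Activity was fitted bidirectionally against the DMSO negative control as baseline.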

Row | Structure (SMILES) | AC50 [1] | outcome [2] | outcome [3] | AC50 [4] | AC50 [5] | AC50 [6] | AC50 [7] | AC50 [8] | outcome [9] | AC50 [10] | outcome [1] | outcome [4] | outcome [5] | outcome [6] | outcome [7] | outcome [8] | outcome [10] | AC50 [2] | AC50 [9]
1 | CCCCC(CC)COP(=O)(Oc1ccccc1)Oc1ccccc1 (stereo not drawn) | 6.65 µM (active) | inactive | inactive | 9.7 µM (active) | 1.91 µM (active) | 10.1 µM (active) | 12.3 µM (active) | 20 µM (active) | inactive | 3.97 µM (active) |  |  |  |  |  |  |  |  | 
2 | CCCCC(CC)COC(=O)c1c(Br)c(Br)c(Br)c(Br)c1C(=O)OCC(CC)CCCC (stereo not drawn) |  | inactive | inactive |  |  |  |  |  | inactive |  | inactive | inactive | inactive | inactive | inactive | inactive | inactive |  | 
3 | O=P1(N(CCCl)CCCl)NCCCO1 (stereo not drawn) |  | inactive | inactive |  |  |  |  |  | inactive |  | inactive | inactive | inactive | inactive | inactive | inactive | inactive |  | 
4 | CCCN(CCC)c1c([N+](=O)[O-])cc(C(C)C)cc1[N+](=O)[O-] | 31.2 µM (active) | inactive | inactive | 28.9 µM (active) |  |  |  | 32.8 µM (active) | inactive |  |  |  | inactive | inactive | inactive |  | inactive |  | 
5 | Cc1cccc(N)c1 |  | inactive | inactive |  |  |  |  |  | inactive |  | inactive | inactive | inactive | inactive | inactive | inactive | inactive |  | 
6 | c1ccc2c(c1)sc1ccccc12 |  | inactive | inactive |  |  |  |  |  | inactive |  | inactive | inactive | inactive | inactive | inactive | inactive | inactive |  | 
7 | FC(F)(F)C(F)(C(F)(F)F)C(F)(F)C(F)(F)CC1CO1 (stereo not drawn) |  | inactive | inactive |  | 2.33 µM (active) |  |  |  | inactive |  | inactive | inactive | inactive |  | inactive | inactive | inactive |  | 
8 | CCOP(=S)(OCC)SCSCC |  | inactive | inactive |  |  |  |  |  | inactive |  | inactive | inactive | inactive | inactive | inactive | inactive | inactive |  | 
9 | O=C(O)C(F)(OC(F)(F)C(F)(F)C(F)(F)F)C(F)(F)F (stereo not drawn) | 5.95 µM (active) | inactive | inactive |  | 10.7 µM (active) |  |  |  | inactive |  | inactive | inactive | inactive |  | inactive | inactive | inactive |  | 
10 | CCN(CC)c1ccccc1 |  | inactive | inactive |  |  |  |  |  | inactive |  | inactive | inactive | inactive | inactive | inactive | inactive | inactive |  | 
11 | CN(C)C(=O)Cl |  | inactive | inactive |  |  |  |  |  | inactive |  | inactive | inactive | inactive | inactive | inactive | inactive | inactive |  | 
12 | Cc1ccc([N+](=O)[O-])cc1C |  | inactive | inactive |  |  |  |  |  | inactive |  | inactive | inactive | inactive | inactive | inactive | inactive | inactive |  | 
13 | COP(N)(=S)OC |  | inactive | inactive |  |  |  |  |  | inactive |  | inactive | inactive | inactive | inactive | inactive | inactive | inactive |  | 
14 | Cc1c([N+](=O)[O-])cc2c(c1[N+](=O)[O-])C(C)(C)CC2(C)C | 2.03 µM (active) | inactive | inactive |  |  | 37.5 µM (active) |  |  | inactive |  |  | inactive | inactive |  | inactive | inactive | inactive |  | 
15 | C=CC(=O)OCC(CC)(COC(=O)C=C)COC(=O)C=C | 3.18 µM (active) |  | inactive | 2.33 µM (active) | 11.4 µM (active) | 2.98 µM (active) | 2.25 µM (active) | 4.07 µM (active) |  |  |  |  |  |  |  |  | inactive | 3.68 µM (active) | 20 µM (active)
16 | Nc1ccc([N+](=O)[O-])cc1Cl |  | inactive | inactive |  |  |  |  |  | inactive |  | inactive | inactive | inactive | inactive | inactive | inactive | inactive |  | 

Row | Structure (SMILES) | AC50 [1] | outcome [2] | outcome [3] | AC50 [4] | AC50 [5] | AC50 [6] | AC50 [7] | AC50 [8] | outcome [9] | AC50 [10] | outcome [1] | outcome [4] | outcome [5] | outcome [6] | outcome [7] | outcome [8] | outcome [10] | AC50 [2] | AC50 [9]
17 | ClC(Cl)(Cl)c1ccccc1 |  | inactive | inactive |  |  |  |  |  | inactive |  | inactive | inactive | inactive | inactive | inactive | inactive | inactive |  | 
18 | CCOP(=S)(OCC)SCn1nnc2ccccc2c1=O |  | inactive | inactive |  |  |  |  |  | inactive |  | inactive | inactive | inactive | inactive | inactive | inactive | inactive |  | 
19 | CCCCOCCOP(=O)(OCCOCCCC)OCCOCCCC |  | inactive | inactive |  |  | 37.5 µM (active) |  |  | inactive |  | inactive | inactive | inactive |  | inactive | inactive | inactive |  | 
20 | CCOC(=O)c1ccccc1C(=O)OCC |  | inactive | inactive |  |  |  |  |  | inactive |  | inactive | inactive | inactive | inactive | inactive | inactive | inactive |  | 
21 | CC(C)(C)c1ccccc1OP(=O)(Oc1ccccc1)Oc1ccccc1 | 20 µM (active) | inactive | inactive | 20 µM (active) | 5.01 µM (active) | 20 µM (active) | 20 µM (active) | 11.1 µM (active) | inactive | 20 µM (active) |  |  |  |  |  |  |  |  | 
22 | O=P(Oc1ccccc1)(Oc1ccccc1)Oc1ccccc1 | 29.4 µM (active) | inactive | inactive | 30.2 µM (active) |  | 37.5 µM (active) | 33.2 µM (active) | 28.8 µM (active) | inactive |  |  |  | inactive |  |  |  | inactive |  | 
23 | CCC1(c2ccccc2)C(=O)N=C(O)NC1=O (stereo not drawn) |  | inactive | inactive |  |  |  |  |  | inactive |  | inactive | inactive | inactive | inactive | inactive | inactive | inactive |  | 
24 | c1nc[nH]n1 |  | inactive | inactive |  |  |  |  |  | inactive |  | inactive | inactive | inactive | inactive | inactive | inactive | inactive |  | 
25 | CCNc1nc(Cl)nc(NC(C)(C)C)n1 |  | inactive | inactive |  |  |  |  |  | inactive |  | inactive | inactive | inactive | inactive | inactive | inactive | inactive |  | 
26 | CCOP(=S)(NC(C)C)Oc1ccccc1C(=O)OC(C)C (stereo not drawn) |  | inactive | inactive |  |  |  |  |  | inactive |  | inactive | inactive | inactive | inactive | inactive | inactive | inactive |  | 
27 | ClC1=C(Cl)C2(Cl)C3C(Cl)C(Cl)CC3C1(Cl)C2(Cl)Cl (stereo not drawn) | 35.6 µM (active) |  | inactive | 29.8 µM (active) | 14.4 µM (active) | 37.3 µM (active) | 24.7 µM (active) | 29.6 µM (active) | inactive |  |  |  |  |  |  |  | inactive | 35.6 µM (active) | 
28 | CCOc1ccc(C(C)(C)COCc2cccc(Oc3ccccc3)c2)cc1 |  | inactive | inactive |  |  |  |  |  | inactive |  | inactive | inactive | inactive | inactive | inactive | inactive | inactive |  | 
29 | N#Cc1cc([N+](=O)[O-])ccc1N |  | inactive | inactive |  |  |  |  |  | inactive |  | inactive | inactive | inactive | inactive | inactive | inactive | inactive |  | 
30 | CCOP(=S)(OCC)SCS(=O)(=O)CC |  | inactive | inactive |  |  |  |  |  | inactive |  | inactive | inactive | inactive | inactive | inactive | inactive | inactive |  | 
31 | CCOP(=S)(Oc1ccc([N+](=O)[O-])cc1)c1ccccc1 (stereo not drawn) |  | inactive | inactive |  |  |  |  |  | inactive |  | inactive | inactive | inactive | inactive | inactive | inactive | inactive |  | 
32 | OCC(F)(F)OC(F)(F)C(F)(F)OC(F)(F)C(F)(F)OC(F)(F)CO |  | inactive | inactive | 30 µM (active) | 39.8 µM (active) |  |  | 30 µM (active) | inactive |  | inactive | inactive | inactive |  | inactive | inactive | inactive |  | 
